Read-outs that look alike come from different tables or passages of the source.

What all share (parameters): species or system human, MV4-11 + K-562 + COLO205 + SK-N-BE2 + OVCAR-8
In one experiment the test system is EPHA5. The conditions noted are these: read-out: apparent Kd, n = 1.
The next experiment has as its system EPHB1. The following applies: read-out: apparent Kd; compound concentrations: 100 nM and 1000 nM (sheet 'Samples'), CATDS: 6.9197667639957702E-2; n = 1.
The test system of a further experiment is DDR2. The following applies: read-out: apparent Kd, n = 1.
A further experiment deals with NLK. The conditions noted are these: read-out: apparent Kd; compound concentrations:100 nM and 1000 nM (sheet 'Samples'); n = 1.
The subject of another experiment is EPHB6. The following applies: read-out: apparent Kd, n = 1.
The subject of another experiment is MAP2K5. The following applies: read-out: apparent Kd, n = 1.
Another experiment concerns TNK2. The following applies: read-out: apparent Kd, n = 1.
The next experiment deals with BMPR1B. The conditions noted are these: read-out: apparent Kd, n = 1.
The next experiment deals with CDKL5. The conditions noted are these: read-out: apparent Kd, n = 1.
The next experiment concerns BTK. The following applies: read-out: apparent Kd, n = 1.
A further experiment relates to CDK16. The conditions noted are these: read-out: apparent Kd, n = 1.
In the next experiment the test system is CDK17. The conditions noted are these: read-out: apparent Kd, n = 1.
In the next experiment the test system is FLT4. The following applies: read-out: apparent Kd, compound concentrations: 100 nM and 1000 nM (sheet 'Samples'), n = 1.
A further experiment deals with PLK4. The following applies: read-out: apparent Kd, n = 1.
The subject of the next experiment is PRKD2. The following applies: read-out: apparent Kd, n = 1.
Another experiment relates to RIOK2. The conditions noted are these: read-out: apparent Kd; compound concentrations:100 nM and 1000 nM (sheet 'Samples'); n = 1.
A further experiment concerns JAK2. The following applies: read-out: apparent Kd, n = 1.
Another experiment relates to AKT1. The conditions noted are these: read-out: apparent Kd; compound concentrations:100 nM and 1000 nM (sheet 'Samples'); n = 1.
Where [1] appears, read: compound concentrations:100 nM and 1000 nM (sheet 'Samples').

With `Cc1ccc(O)cc1Nc1ccnc2ccc(C(C)(C)C)cc12` [GW856805X], the potency estimated from few doses is 16.4 nM in the experiment with EPHA5 (compound concentrations: 100 nM and 1000 nM (sheet 'Samples'), CATDS: 8.5514092870098604E-2); 25.7 nM with EPHB1.
With `CNc1nccc(-c2c(-c3ccc(F)cc3)ncn2C2CCN(C)CC2)n1` [SB-222903], the potency estimated from few doses in the experiment on DDR2 (setting [1]) was 625 nM; in the experiment with EPHA5 (setting [1]), 465 nM; in the experiment on NLK, 19.1 nM.
`c1ccc(Oc2ccc(Nc3ccnc4cc(-c5ccc(CN6CCCCC6)o5)ccc34)cc2)nc1` [GW567143X]: the potency estimated from few doses was 1830 nM in the experiment on EPHB6 (compound concentrations: 100 nM and 1000 nM (sheet 'Samples'), CATDS: 3.4972740863409998E-2); 108 nM in the experiment on MAP2K5 (compound concentrations: 100 nM and 1000 nM (sheet 'Samples'), CATDS: 0.10658346724576); 1080 nM with TNK2 (compound concentrations: 100 nM and 1000 nM (sheet 'Samples'), CATDS: 3.98580587888741E-2).
Take `COc1cccc(-c2c[nH]c3c(N/N=C/c4ccncc4)ncnc23)c1` [GW814408X]: the potency estimated from few doses in the experiment with BMPR1B (setting [1]) was 612 nM; with CDKL5 (setting [1]), 1300 nM.
As to `CC(C)c1nc(-c2cccc(NS(=O)(=O)c3c(F)cccc3F)c2)c(-c2ccnc(Nc3ccc(N4CCOCC4)nc3)n2)s1.Cl` [GSK1723980B], the potency estimated from few doses was 1260 nM in the experiment on BTK (compound concentrations: 100 nM and 1000 nM (sheet 'Samples'), CATDS: 1.5505297907028599E-2); 294 nM in the experiment on CDK16 (compound concentrations: 100 nM and 1000 nM (sheet 'Samples'), CATDS: 2.4648897890500801E-2); 647 nM in the experiment with CDK17 (compound concentrations: 100 nM and 1000 nM (sheet 'Samples'), CATDS: 1.84448623420372E-2); 848 nM in the experiment on CDKL5 (compound concentrations: 100 nM and 1000 nM (sheet 'Samples'), CATDS: 1.7066760873740601E-2); 294 nM in the experiment with EPHB6 (compound concentrations: 100 nM and 1000 nM (sheet 'Samples'), CATDS: 2.4657232775903402E-2); 161 nM in the experiment on FLT4 (CATDS: 3.28978835638193E-2). Besides, the potency estimated from few doses in the experiment on PLK4 (compound concentrations: 100 nM and 1000 nM (sheet 'Samples'), CATDS: 6.4259568423255198E-2) was 54.8 nM; in the experiment on PRKD2 (compound concentrations: 100 nM and 1000 nM (sheet 'Samples'), CATDS: 3.4388885610582398E-2), 149 nM; in the experiment on TNK2 (compound concentrations: 100 nM and 1000 nM (sheet 'Samples'), CATDS: 1.9330772041295699E-2) it was 558 nM.
As to `NS(=O)(=O)CCc1cccc(Nc2nccc(-c3c(-c4cccc(NC(=O)c5c(F)cccc5F)c4)nn4ccccc34)n2)c1` [GSK336735A], in the experiment with BTK (compound concentrations: 100 nM and 1000 nM (sheet 'Samples'), CATDS: 6.9613472327250694E-2), the potency estimated from few doses is 756 nM.
Consider `N#Cc1cccc(Nc2nccc(-c3cnn4ncccc34)n2)c1` [GW778894X], for which the potency estimated from few doses with CDK16 (setting [1]) is 13 nM; in the experiment with CDK17 (setting [1]), 44.8 nM; in the experiment on CDKL5 (setting [1]), 6.82 nM; in the experiment with NLK, 1560 nM; in the experiment with RIOK2, 75.3 nM.
As for `CN1CCN(c2ccc(Nc3nc(N)c(C(=O)c4ccc5c(c4)OCCO5)s3)cc2)CC1` [RO0505124-000], in the experiment on JAK2 (compound concentrations: 100 nM and 1000 nM (sheet 'Samples'), CATDS: 0.61009142123011895), the potency estimated from few doses was 50.1 nM.
For the compound `O=S(=O)(CCOCc1ccc(-c2ccc3ncnc(Nc4ccc(OCc5cccc(F)c5)c(Cl)c4)c3c2)o1)c1ccccc1` [GW615311X], the potency estimated from few doses in the experiment with CDK17 (compound concentrations: 100 nM and 1000 nM (sheet 'Samples'), CATDS: 2.3617209164995101E-2) was 2010 nM.
With `CS(=O)(=O)Cc1ccc(Nc2nccc(-c3c(-c4cccc(NC(=O)c5c(F)cccc5F)c4)nn4ccccc34)n2)cc1` [GSK323543A], the potency estimated from few doses in the experiment on BTK (compound concentrations: 100 nM and 1000 nM (sheet 'Samples'), CATDS: 6.87410205009992E-2) is 1140 nM.
In the case of `COc1cc2nccc(Nc3ccc(Oc4ccccc4)cc3)c2cc1OC.Cl` [GI261656A], the potency estimated from few doses with BTK (compound concentrations: 100 nM and 1000 nM (sheet 'Samples'), CATDS: 4.2074902264998597E-2) is 1400 nM; in the experiment with MAP2K5 (compound concentrations: 100 nM and 1000 nM (sheet 'Samples'), CATDS: 9.9796697062305095E-2), 95.6 nM.
For the compound `COc1cc2ncn(-c3cc(OCc4cccs4)c(C(N)=O)s3)c2cc1OC` [GSK312948A], the potency estimated from few doses in the experiment on MAP2K5 (setting [1]) was 461 nM.
With `O=S(=O)(c1ccc(-c2ccnc3[nH]ccc23)cc1)N1CCCC1` [GSK846226A], the potency estimated from few doses with RIOK2 was 2220 nM.
Turning to `Nc1nc(N)c2nc(-c3ccccc3)[nH]c2n1` [SKF-12778], the potency estimated from few doses with AKT1 was 1480 nM; in the experiment on BTK (setting [1]), 1330 nM; in the experiment with JAK2 (setting [1]), 66.2 nM; in the experiment with NLK, 1660 nM; with RIOK2, 1620 nM.
On to `COc1cccc(-n2cnc3c(N/N=C/c4ccncc4)ncnc32)c1` [GW813360X], for which the potency estimated from few doses in the experiment on MAP2K5 (compound concentrations: 100 nM and 1000 nM (sheet 'Samples'), CATDS: 0.129253463235972) is 2170 nM.
With `CN1CCN(Cc2ccc(-c3ccc4c(Nc5ccc(Oc6ccccn6)cc5)ccnc4c3)o2)CC1` [GW567140X], the potency estimated from few doses in the experiment on MAP2K5 (compound concentrations: 100 nM and 1000 nM (sheet 'Samples'), CATDS: 0.16913978514831801) is 58.2 nM; in the experiment on TNK2 (compound concentrations: 100 nM and 1000 nM (sheet 'Samples'), CATDS: 4.3541420759690502E-2), 720 nM.
Take `CC(C)c1nc(-c2ccc(F)c(NS(=O)(=O)c3c(F)cccc3F)c2)c(-c2ccnc(Nc3ccc(N4CCOCC4)nc3)n2)s1` [GSK1804250A]: the potency estimated from few doses in the experiment with CDK16 (setting [1]) is 1890 nM; in the experiment with CDKL5 (setting [1]), 984 nM; in the experiment with EPHB6 (setting [1]), 738 nM; in the experiment with PLK4 (setting [1]), 403 nM; with PRKD2 (setting [1]), 232 nM; in the experiment on TNK2 (setting [1]) it was 232 nM.
As for `Nc1ncc(-c2cn[nH]c2)c2scc(-c3ccc4c(c3)CCN4C(=O)Cc3ccccc3)c12` [GSK2593067A], the potency estimated from few doses in the experiment on EPHB6 (compound concentrations: 100 nM and 1000 nM (sheet 'Samples'), CATDS: 9.2316879629761303E-2) is 522 nM.
Take `CN1CCN(Cc2ccc(NC(=O)Nc3ccc(N(C)c4ccnc(Nc5ccc(CS(C)(=O)=O)cc5)n4)cc3)cc2)CC1.Cl` [GW827654A]: the potency estimated from few doses with DDR2 (compound concentrations: 100 nM and 1000 nM (sheet 'Samples'), CATDS: 5.9738771402131699E-2) was 348 nM; in the experiment on FLT4 (CATDS: 0.106760971330705), 109 nM; in the experiment on TNK2 (compound concentrations: 100 nM and 1000 nM (sheet 'Samples'), CATDS: 6.4241949787580299E-2), 295 nM.
Turning to `Fc1ccc(-c2c(-c3ccncc3)[nH]c3nccnc23)cc1` [RO1155697-000], the potency estimated from few doses in the experiment with DDR2 (setting [1]) is 886 nM; in the experiment with PRKD2 (setting [1]) it was 962 nM.
On to `Cc1cc(O)cc(C)c1/C=C/c1cncc(-c2nn[nH]n2)c1.Cl` [GW441806A], for which the potency estimated from few doses in the experiment with EPHB6 (compound concentrations: 100 nM and 1000 nM (sheet 'Samples'), CATDS: 4.3077369875392603E-2) is 1670 nM; in the experiment on JAK2 (compound concentrations: 100 nM and 1000 nM (sheet 'Samples'), CATDS: 7.0798034106367105E-2), 387 nM; in the experiment with MAP2K5 (compound concentrations: 100 nM and 1000 nM (sheet 'Samples'), CATDS: 4.6114067598033499E-2), 1310 nM.
As to `CN1CCc2ccc(Nc3nccc(-c4c(-c5cccc(NC(=O)c6c(F)cccc6F)c5)nc5ccccn45)n3)cc2C1.Cl` [GSK1010829B], the potency estimated from few doses in the experiment with BTK (compound concentrations: 100 nM and 1000 nM (sheet 'Samples'), CATDS: 5.3394659124358E-2) is 497 nM.
Consider `CNC(=O)c1ccccc1Nc1nc(Nc2cccc(CS(C)(=O)=O)c2)ncc1C.O=CO` [GSK1520489A], for which the potency estimated from few doses with BMPR1B (compound concentrations: 100 nM and 1000 nM (sheet 'Samples'), CATDS: 1.50633752553141E-2) is 288 nM; with BTK (compound concentrations: 100 nM and 1000 nM (sheet 'Samples'), CATDS: 3.3529613297139299E-2), 46.5 nM; in the experiment on DDR2 (compound concentrations: 100 nM and 1000 nM (sheet 'Samples'), CATDS: 1.3086276372357399E-2), 443 nM; with FLT4 (CATDS: 2.0677135389333402E-2) it was 127 nM; in the experiment on JAK2 (compound concentrations: 100 nM and 1000 nM (sheet 'Samples'), CATDS: 1.0777709602795499E-2), 917 nM; in the experiment on PLK4 (compound concentrations: 100 nM and 1000 nM (sheet 'Samples'), CATDS: 5.6526690593712202E-2) it was 19.3 nM.

These data come from publication PMC11062922 (Nature Chemical Biology, 2023).
